Among all 48,000 compounds or so, about 13,000 (27%) showed an effect of 50% or more. The list shows a part of the results.

Data on 53 compounds can be found in ChEMBL document CHEMBL3988442, “University of Dundee, Small-Polar-MMV Screening Library” (2021).

The subject of the assay is Wolbachia pipientis. The assay is described as follows: Anti-Wolbachia Cell-Based Screen. The assay is classed as functional. On the set-up: scale not given: in the data most compounds retested in dose-response had high values. To be noted: 5 µM.
For the compound `Cc1cc(CN2CC[C@H]3[C@H]2CCN3S(C)(=O)=O)oc1C.O=C(O)C(F)(F)F`, the “Percent Effect” value was -17.79%.

`CC(C)CCN1CCc2c(C(=O)N(C)Cc3ccccn3)nn(C)c2C1.O=C(O)C(F)(F)F.O=C(O)C(F)(F)F.O=C(O)C(F)(F)F`: the “Percent Effect” value worked out at 7.035%. With `O=C1CCCCN1Cc1cccc(NC(=O)N2CCSCC2)c1`, the “Percent Effect” value was 7.58%. As for `CCc1oc(C(=O)NCCc2cc(O)nc(C)n2)cc1CN1CCCC1`, the “Percent Effect” value is -0.3531%. Regarding `NC(=O)Nc1cccc(CNC(=O)CCCc2ccccc2)c1`, the “Percent Effect” value is reported as 3.307%.

For `Cc1nn(C)cc1Cn1cc(Cl)c(N)n1`, the “Percent Effect” value was -32.62%. `CCC(O)CN1CCN(C(=O)c2ccnc(N(C)C)c2)CC1` (stereo not drawn): the “Percent Effect” value was -16.43%. Under `CC(c1cccnc1)N1CCN(CCc2ccccn2)CC1` (stereo not drawn) stands -1.072%; under `CCCC(=O)N1CCC2(CC1)COC2`, -43.8%; under `Cc1cccc(NC(=O)NC2CCN(C3CCOC3)CC2)c1` (stereo not drawn), -12.46%. Regarding `Cc1c(C(=O)O)oc2ccc(I)cc12`, the “Percent Effect” value is given as 125.9%.

As to `COCCC1CN(Cc2cn(CCC(N)=O)c3ccccc23)CCO1` (stereo not drawn), the “Percent Effect” value was -2.901%. `CC(C)[C@]1(O)CN(C(=O)COCC(N)=O)C[C@H]1C`: the “Percent Effect” value is on record as 89.06%.

For `CCN(CC)C(=O)[C@@H]1C[C@@H](n2cc(-c3ccccn3)nn2)CN1`, the “Percent Effect” value amounted to -7.154%. As for `CCS(=O)(=O)N1C[C@@H](c2ccccc2)[C@@]2(CCNC2=O)C1`, the “Percent Effect” value came to 107.9%. For the compound `Cc1nc(C)c(CN2CCOC(Cc3ccccc3Cl)C2)nc1C` (stereo not drawn), the “Percent Effect” value is given as -25.93%. As for `COCCCC1(CO)CCCN(Cc2ccc(F)c(OC)c2)C1` (stereo not drawn), the “Percent Effect” value is listed as -7.879%. As for `Cc1nn(C)cc1CN(C)Cc1cc2c(cc1OC(F)F)OCO2`, the figure is 5.231%; as for `O=C(NCCC(=O)N1CCCCCC1)c1c(O)cc(F)cc1F`, 4.152%; as for `CC(C)c1nc(C2CCCN(c3nccc(C(F)(F)F)n3)C2)no1` (stereo not drawn), 4.176%.

On to `Cn1ccc(NC(=O)Cc2cccc(F)c2)n1`, for which the “Percent Effect” value is listed as -26.85%. As for `CN1C(=O)CC2(CCN(S(=O)(=O)c3cccs3)CC2)c2ccccc21`, the figure is 10.11%. As for `Cc1cccc(N2CC[C@H]3CO[C@H](CN(C)Cc4ccco4)[C@H]3C2)n1`, the “Percent Effect” value was 108.5%. `Cc1cc(NC(=O)CN2CCn3c(nnc3C3CC3)C2)n(C)n1`: the “Percent Effect” value is recorded as -5.451%.

Consider `Cc1nc2c(c(Nc3ccccn3)n1)CN(S(C)(=O)=O)CC2`, for which the “Percent Effect” value came out at 109%. On to `O=C(c1cccc(CO)n1)N1CCOC(c2ccc(Cl)c(Cl)c2)C1` (stereo not drawn), for which the “Percent Effect” value is given as -12.21%. Consider `Cc1ncc2c(n1)CCN(C(C(N)=O)c1ccccc1)C2` (stereo not drawn), for which the “Percent Effect” value is on record as -10.42%.

Take `CC(C)NC(=O)N1CCCn2cnc(CN3CCCC3=O)c2C1`: the “Percent Effect” value stood at 81.15%. Regarding `COCc1noc(C2(c3ccc(F)cc3)CCC2)n1`, the “Percent Effect” value is -10.25%. As for `CCNC(=O)[C@@H]1C[C@@H](n2cc(CN(CC)CC)nn2)CN1`, the “Percent Effect” value is reported as -7.284%.

In the case of `CS(=O)(=O)NC1CCN(C(=O)NCCNc2ccccn2)CC1`, the “Percent Effect” value is listed as 2.154%.

Regarding `CNC(=O)c1ccc(OC2CCN(S(C)(=O)=O)CC2)c(Cl)c1`, the “Percent Effect” value is -16.21%. Regarding `O=C(c1ccco1)N1CCC2(CCCN(c3ncc(F)cn3)C2)C1` (stereo not drawn), the “Percent Effect” value amounted to 95.74%. As for `Cc1nc(C(=O)NCCS(=O)(=O)N2CCCC2)cs1`, the figure is 99.98%; as for `CCS(=O)(=O)NC[C@]12COC[C@H]1CN(Cc1ccsc1)C2.O=C(O)C(F)(F)F`, -7.396%.

With `CCCC(=O)NCc1ccc(N2CCCCC2)cc1`, the “Percent Effect” value is recorded as -2.635%. Under `Cc1nn(C)c(Oc2ccc(Cl)cc2)c1CN1CC[C@H](CO)[C@@H](O)C1` stands -1.259%. As for `COc1ccc(CN2C[C@H]3CN(C(=O)c4ccno4)CCN3C2=O)cc1`, the “Percent Effect” value is on record as -1.817%. `Cc1nn(C)c(Cl)c1C1CCCN1c1ncnc2c1CCC2` (stereo not drawn): the “Percent Effect” value is on record as 16.41%. Under `Cc1nn(C)c(C)c1C1CCCN1Cc1nc(C)c2ccccc2n1` (stereo not drawn) stands 40.75%; under `CCOC(=O)[C@]12CCCN(Cc3nccs3)C[C@H]1CN(C(C)=O)C2.O=C(O)C(F)(F)F`, 10.79%; under `CN(Cc1noc2c1CCCC2)C(=O)CN1C(=O)COc2ccccc21`, -4.066%. Regarding `CC1COc2ccccc2N1C(=O)CCc1cscn1` (stereo not drawn), the “Percent Effect” value is on record as -5.764%. As for `CNC(=O)c1cccc(NCC(=O)Nc2cc(C)nn2C)c1C`, the figure is 11.4%; as for `CNC(=O)NC(=O)CNc1cc(C(=O)OC)cc(C(F)(F)F)c1`, 1.326%; as for `O=C(CC1CCCCC1)N1CCN(C(=O)NCc2ccccn2)CC1`, -2.156%. For `CCOCC1C[C@@H]2OCCN(C(=O)c3ccc[nH]3)[C@H]2C1` (stereo partly drawn), the “Percent Effect” value was -14%. Turning to `CN1CCC(Cc2nc(-c3cnccn3)n(C3CCS(=O)(=O)C3)n2)CC1` (stereo not drawn), the “Percent Effect” value is recorded as -23.71%. Under `CC(=O)c1cccc(NC(=O)Cn2nc(-c3cccs3)oc2=O)c1` stands 114.8%; under `N#Cc1ccc(F)c(CN2CCCC2Cn2cnc3ccccc32)c1` (stereo not drawn), -5.507%; under `COc1ccc2c(c1)CN(CC1CC1)C(=O)CCN2CC(C)(C)O`, 98.75%. Under `CN(Cc1ccccc1F)C(=O)COC(=O)c1cc(Cl)c[nH]1` stands 87.09%.

Turning to `Cc1ccc2[nH]c(=O)cc(C(=O)N[C@@H]3C[C@@H](CO)N(C)C3)c2c1`, the “Percent Effect” value worked out at 108.3%.
